# Screening data (PubChem BioAssay)
# Most compounds without a hit are left out; they make up all but 3.9% or so of the library.
# WT yeast gro inh = growth inhibition of WT yeast, mitochondrial fusion screen; 2.1% of 190,000 active; AID 1362; mitochondrial fusion phenotypic screen, WT strain; inhibition, % at 10 µM; in the data active = inhibition above about 58%; tested in S. cerevisiae
# SKKanGAS inh = blocks kanamycin growth of S. pyogenes SKKanGAS strain | BacTiter-Glo, 6 h | inhibition, % at 7.5 µM | 1.3% of 300,000 active | AID 1662;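 active = mean replicate score, as percent of positive control median, at least 50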;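 also: strain carries kanamycin resistance gene driven by streptokinase promoter and grows in 40 µg/ml kanamycin; loss of luminescence reflects streptokinase promoter inhibition or plain growth inhibition; 0% = median of DMSO wells and 100% = positive control at its reference dose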
# PHOSPHO1 inh = blocks human PHOSPHO1 phosphatase activity. inhibition, % at 13.3 µM. 1.1% of 290,000 active. AID 1565. Q8TCT1. recombinant PHOSPHO1, absorbance phosphatase assay; in the data active = inhibition above about 60%
# TPT1 inh = inhibitors of Candida albicans tRNA 2'-phosphotransferase TPT1. inhibition, % at 5 µM. recombinant caTPT1, FP RNA substrate dephosphorylation. AID 1962. 0.81% of 300,000 active;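 active = inhibition above the mean of all tested compounds plus 3 SD, set per screening campaign, cut at about 24% in these data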;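 also: plate controls were DMSO alone for no effect and ferristatin control at 100 nM for full effect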
# Platelet DG rel = platelet dense granule release activity; human platelet-rich plasma, SFLLRN dense granule ATP release, luminescence; 0.22% of 300,000 active; inhibition, %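 (compounds screened at 7.5 µM in platelet-rich plasma)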;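 active = mean replicate score, as percent of positive control, at or above 50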
# Rtt109 HAT inh = inhibitors of Candida albicans Rtt109/Vps75 histone acetyltransferase. inhibition, % at 34.9 µM. AID 540336. 0.16% of 330,000 active. purified Rtt109/Vps75, ThioGlo CoA-SH fluorescence, 4 h. Q5AAJ8;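 active = inhibition of at least 50% in every replicate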
# Target sequence (Q5AAJ8 whole entry, looked up): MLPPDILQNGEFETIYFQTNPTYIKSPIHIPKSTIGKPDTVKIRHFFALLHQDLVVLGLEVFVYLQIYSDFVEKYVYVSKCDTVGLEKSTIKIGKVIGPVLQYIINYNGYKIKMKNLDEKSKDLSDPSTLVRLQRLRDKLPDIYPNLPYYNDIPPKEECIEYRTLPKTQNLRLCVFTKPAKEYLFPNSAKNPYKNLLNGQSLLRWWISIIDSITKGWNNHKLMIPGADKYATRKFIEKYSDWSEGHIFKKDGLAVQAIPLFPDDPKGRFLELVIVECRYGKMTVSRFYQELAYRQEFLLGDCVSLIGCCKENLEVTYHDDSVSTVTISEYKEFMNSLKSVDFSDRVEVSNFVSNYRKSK
# The depositor's hits bear a star; . = not tested or not shown.
SMILES,WT yeast gro inh,SKKanGAS inh,PHOSPHO1 inh,TPT1 inh,Platelet DG rel,Rtt109 HAT inh
CN1C(=S)SC(N(O)C(=O)Nc2cccc3ccccc23)C1(C)C (centres undefined),11.0,-0.7,62.6*,-2.9,4.6,9.7
Cc1c(OCc2ccccc2)cccc1OCc1ccccc1,65.6*,0.6,-3.7,-3.6,7.7,-0.9
COc1ccc(CN2C(=O)c3ccccc3C(/C=N\OCc3ccc(C)cc3)C2=O)cc1 (centres undefined),-11.6,106.2*,12.2,20.3,2.2,-76.5
C/C(=N\Nc1cccc2cccnc12)c1ccc(C)cc1,73.7*,1.4,-46.3,2.9,-12.2,-4.6
COc1ccc(/C=C(\NC(=O)c2ccccc2)C(=O)N/N=C/c2ccncc2)cc1,-19.6,-1.7,64.6*,1.4,-1.9,.
CC(C)[C@H](NC(N)=O)C(=O)Nc1cccc(S(=O)(=O)NC2=NCCCCC2)c1,.,.,.,.,.,-13.6
CC(C)(C)c1ccc(OCC(=O)N2CCCCCC2)c(Br)c1,67.6*,3.8,12.6,2.8,0.0,-4.9
Fc1ccc(Nc2nc(N/N=C/c3ccco3)nc(N3CCCCC3)n2)cc1,82.5*,67.5*,31.7,2.6,0.2,22.7
CC(C)(C)c1cc(-c2csc(Nc3ccccc3)[n+]2Cc2ccc(C(=O)O)cc2)cc(C(C)(C)C)c1O,.,114.6*,-20.6,-0.7,1.2,6.3
COc1ccc(/C=C(/NC(=O)c2ccc(C)cc2)C(=O)NCc2ccncc2)cc1,.,-11.5,69.7*,-3.7,-5.5,7.1
CCn1c(-c2ccccc2Cl)nn(CC(=O)Nc2ccccc2C)c1=S,-3.3,-10.2,100.4*,-9.3,-8.7,8.5
COc1ccc(/C=N\NC(=O)c2ccccc2OC)cc1COc1ccccc1C,.,11.8,26.3,-1.5,3.9,6.7
CCNC(=O)/C(C#N)=C/c1c(N2CCCCCC2)nc2ccccn2c1=O,.,8.1,23.9,0.9,-5.8,-6.0
CC12CCC(=O)N1C(C(=O)NNC(=O)COc1cccc(C(F)(F)F)c1)CS2 (centres undefined),.,-2.2,.,1.4,.,-2.6
Cc1[nH]c2ccccc2c1/C=N/NC(=O)c1cccc([N+](=O)[O-])c1,-0.2,5.2,-7.6,3.1,3.5,2.5
Cc1cc(N2CCCC2)ccc1NC(=O)CN1C(=O)NC2(CCCCC2)C1=O,.,0.6,.,-0.4,.,-3.7
CCOC(=O)N1CCN(C(=S)NC(=O)C23CC4CC(CC(C4)C2)C3)CC1,4.1,1.6,-111.4,-2.9,-5.4,-1.5
Cc1sc2nc(CSC(C)C(=O)Nc3ccccn3)[nH]c(=O)c2c1C (centres undefined),.,.,.,.,.,-3.8
CCOC(=O)N1CCN(C(=O)c2ccc3c(=O)n(-c4ccc(OC)cc4)c(=S)[nH]c3c2)CC1,17.7,2.9,-8.2,-5.1,-2.2,7.6
N#CC1(NC(=O)COC(=O)c2nc(Cl)c(Cl)c(N)c2Cl)CCCCC1,.,-2.3,.,2.9,23.5,-3.4
CC(=O)c1ccc(OCC(=O)NC2CCCCCC2)cc1,.,.,.,.,.,2.1
COc1ccc(/C=C/C(=O)NC(=S)N2CCOCC2)cc1,.,10.9,-96.9,-2.5,8.4,-6.1
Cc1ccc(-n2nnnc2C(Cl)c2nnnn2-c2ccc(C)cc2)cc1,74.2*,-13.5,-3.4,.,3.7,1.1
O=C(O)c1ccc(NC(=S)NC(=O)c2ccc3ccccc3c2)cc1,.,24.3,-12.6,0.6,-3.4,-5.5
Cc1ccc(C)c(OCCC(=O)OCC(=O)NNC(=O)c2ccccc2)c1,.,.,.,.,.,1.4
SMILES,WT yeast gro inh,SKKanGAS inh,PHOSPHO1 inh,TPT1 inh,Platelet DG rel,Rtt109 HAT inh
O=C1NC(=S)S/C1=C/c1ccc(OC(=O)c2ccco2)cc1,.,3.2,46.9,16.8,-7.2,-4.6
O=C(Nc1ccc(F)cc1)c1ccccc1Oc1ccc(C(F)(F)F)cc1[N+](=O)[O-],65.8*,-2.6,-12.5,0.5,1.3,1.1
Cc1ccc(C)c(N2CCN(C(=O)Cc3cn(C)c4ccccc34)CC2)c1,63.5*,6.4,11.0,-1.1,3.2,-7.3
COc1ccc(-c2cc3ccccc3n2CC(O)CN2CCCCC2)cc1 (centres undefined),.,12.6,27.3,-1.9,-0.5,6.2
Cc1cc(C)n2nc(SCC(=O)N3CCN(c4ccccc4)CC3)nc2n1,.,.,.,.,.,-3.7
CCCCn1c(N)c(N(CCOC)C(=O)COC(=O)COc2cc(C)c(Cl)cc2C(C)C)c(=O)[nH]c1=O,.,5.7,.,-3.0,5.4,28.1
